Among the data in PubChem BioAssay (NCATS) are efficacy values, retold here.

Entries with a potency or affinity are not part of this list. Activity calls are given as the source filed them. How the calls were made is not given here.
Further: 0% is about no effect.

For this test the following is noted: Ebola virus entry assay, green fluorescence channel.
Consider `Cc1ccsc1/C=C/C1=NCCCN1C`, for which the efficacy is -24.4% (inactive).

On to `CC(=O)C1CCOC1=O` (stereo not given), for which the efficacy was 6.81% (inactive).

On to `NC(=O)N[C@@H](CCC(=O)O)C(=O)O`, for which the efficacy was -11.5% (inactive).

As for `O=C(O)COc1nn(Cc2ccccc2)c2ccccc12`, the efficacy was -8.45% (inactive).

In the case of `O=C(NCN1CCOCC1)c1cnccn1`, the efficacy is 22.2% (inactive).

In the case of `COP(=S)(OC)Oc1ccc(S(=O)(=O)N(C)C)cc1`, the efficacy is -33.6% (inactive).

Regarding `C/C=C1\[C@H]2C=C(C)C[C@]1(N)c1ccc(=O)[nH]c1C2`, the efficacy was 25.8% (inactive).

`Cn1cc(S(C)=O)c(=O)c2ccc(F)cc21` (stereo not given): the efficacy is -15.1% (inactive).

Regarding `Cc1cccc(C)c1NC(=O)c1cc(S(N)(=O)=O)c(Cl)cc1O`, the efficacy is -19.2% (inactive).

For the compound `COC1CC(=C(c2cccs2)c2cccs2)C[N+](C)(C)C1` (stereo not given), the efficacy is 18.8% (inactive).

Regarding `C[C@@H]1O[C@@H](OC[C@H]2O[C@@H](Oc3c(-c4ccc(O)c(O)c4)oc4cc(O)cc(O)c4c3=O)[C@H](O)[C@@H](O)[C@@H]2O)[C@H](O)[C@H](O)[C@H]1O`, the efficacy is 21.1% (inactive).

Regarding `CC1(C)OC(=O)NC1=O`, the efficacy was 15.4% (inactive).

`CCCCCC(C)N` (stereo not given): the efficacy is -23% (inactive).

On to `COCCOCC(OC)OC`, for which the efficacy was 16.2% (inactive).

Take `C[C@@H](O)[C@H]1C(=O)N2C(C(=O)O)=C(SCCN=CN)C[C@H]12`: the efficacy was 21.9% (inactive).

As to `Nc1nc(N)nc(-c2cc(Cl)ccc2Cl)n1`, the efficacy was -23.5% (inactive).

Regarding `Cc1c(F)c(N2CCNC(C)C2)cc2c1c(=O)c(C(=O)O)cn2C1CC1` (stereo not given), the efficacy is -15% (inactive).

In the case of `Cc1ncc([N+](=O)[O-])n1CC(C)O` (stereo not given), the efficacy was -13.9% (inactive).

With `O=C1c2ccccc2C(=O)c2ccccc21`, the efficacy was 11.2% (inactive).

For `CCCc1nn(C)c2c(=O)[nH]c(-c3cc(S(=O)(=O)N4CCN(C)CC4)ccc3OCC)nc12`, the efficacy was 14.7% (inactive).

On to `CC(C)(C)CC(C)(C)c1ccc(OCCOCC[N+](C)(C)Cc2ccccc2)cc1`, for which the efficacy was -219% (inactive).

In the case of `Nc1cc(C(Cl)=C(Cl)Cl)c(S(N)(=O)=O)cc1S(N)(=O)=O`, the efficacy was -15.2% (inactive).

On to `C[C@]12CCC(=O)C=C1CC[C@@H]1[C@@H]2[C@@H](O)C[C@@]2(C)[C@H]1CC[C@]2(O)C(=O)COC(=O)CCC(=O)O`, for which the efficacy is -14% (inactive).

As for `CCCCCCC(=O)CCCCCC/C=C/C[C@@H](O)[C@H](O)[C@@](N)(CO)C(=O)O`, the efficacy was -11.6% (inactive).

As for `CC12CCC(CC1)C(C)(C)O2`, the efficacy was 14.6% (inactive).

Take `COc1ccc(C(=O)c2ccccc2)c(O)c1`: the efficacy was 30% (inactive).

With `CC(C)(N)Cc1ccccc1Cl`, the efficacy is 18% (inactive).

In the case of `NCc1ccc(S(N)(=O)=O)cc1`, the efficacy was -17.9% (inactive).

For `CC(C)=CC1C(C(=O)OCN2C(=O)C3=C(CCCC3)C2=O)C1(C)C` (stereo not given), the efficacy was 28% (inactive).

As for `CCn1cc(C(=O)O)c(=O)c2cnc(N3CCNCC3)nc21`, the efficacy is -36.7% (inactive).

Turning to `ClCCN1CCCC1`, the efficacy is -44.4% (inactive).

On to `COc1cc(C(=O)N2CCOCC2)cc(OC)c1OC`, for which the efficacy is -19.5% (inactive).

On to `CC(=O)Nc1ccc(/C=N/NC(N)=S)cc1`, for which the efficacy was 33.2% (inactive).

On to `Nc1ccc(/C=C/c2ccc(N)cc2S(=O)(=O)O)c(S(=O)(=O)O)c1`, for which the efficacy is 21.3% (inactive).

On to `CC(C)(Oc1ccc(Cl)cc1)C(=O)O`, for which the efficacy was -14.9% (inactive).

With `O=[N+]([O-])O[C@H]1CO[C@H]2[C@@H]1OC[C@H]2O[N+](=O)[O-]`, the efficacy was -25.2% (inactive).

For `CN1N=C(C(N)=O)CCC1=O`, the efficacy is -14% (inactive).

As for `CC(=O)OCC(=O)[C@@]1(O)CC[C@H]2[C@@H]3CCC4=CC(=O)C=C[C@]4(C)[C@@]3(F)[C@@H](O)C[C@@]21C`, the efficacy is 26.4% (inactive).

As for `NCCS(=O)(=O)O`, the efficacy was 39.2% (inactive).

As for `C[C@H]1O[C@@H](n2cc(F)c(=O)[nH]c2=O)[C@H](O)[C@@H]1O`, the efficacy is -18.2% (inactive).
